The values below come from PubChem BioAssay (Tox21).

Inconclusive results are not listed. Where a call stands in place of a potency, no number is given. A number with no mark means an inactive call. The source made the active and inactive calls. Calls follow the shape of the dose curve; as a rule, active = well fitted cell-killing curve with a large enough effect in the repeat runs; inconclusive = weak or mixed curves, or effect the other way; inactive = flat fitted curve, though single readings scatter.
Potency is read from the fitted curve at half-maximal effect.

This test can be described thus: qHTS assay to identify small molecule antagonists of the androgen receptor (AR) signaling pathway using the MDA cell line - cell viability counter screen (AID 743041; also: nearly all actives have a fitted effect of over 45% in size). As to conditions: MDA-kb2 viability, CellTiter-Fluor, 16 h, cells co-treated with R1881 androgen agonist; series mostly up to 70.3 µM; viability change, negative = cytotoxic: at the top concentration. An excerpt:
National Center for Advancing Translational Sciences [NCATS]
NIH Chemical Genomics Center [NCGC]
U.S. Environmental Protection Agency [EPA]
National Institutes of Environmental Health Sciences [NIEHS]
National Toxicology Program [NTP]
U.S. Food and Drug Administration [FDA]
Androgen receptor (AR), a nuclear hormone receptor, plays a critical role in AR-dependent prostate cancer and other androgen related diseases. Endocrine disrupting chemicals (EDCs) and their interactions with steroid hormone receptors like AR may cause disruption of normal endocrine function as well as interfere with metabolic homeostasis, reproduction, developmental and behavioral functions. To identify the compounds that inhibit AR signaling, MDA-kb2 AR-luc cell line (from ATCC, deposited by Wilson et al.) was used to screen the Tox21 10K compound library. MDA-kb2 AR-luc cell line is human breast carcinoma cell line that was stably transfected with a luciferase reporter gene under control of the MMTV promoter containing response elements for both androgen receptor (AR) and glucocorticoid receptor (GR). The cytotoxicity of the Tox21 compound library against the MDA-kb2 AR-luc cell line was tested in parallel by measuring the cell viability using CellTiter-Fluor assay (Promega, Madison, WI) in the same wells.
Tox21 Assay Protocol Summary:
MDA-kb2 AR-luc cells were dispensed at 3,000 cells/4 uL/well of culture medium into white wall/solid-bottom 1536-well plates using a Multidrop Combi (ThermoFisher Scientific, Waltham, MA) dispenser. After the assay plates were incubated at a 37C and 0% CO2 for 5 hr, 23 nL of compounds dissolved in DMSO, positive controls or DMSO only was transferred to the assay plate by a Pintool station (Kalypsys, San Diego, CA), followed by addition of 1 uL of agonist (R1881) in culture medium using a Bioraptr Flying Reagent Dispenser (FRD) workstation (Beckman Coulter, Indianapolis, IN, USA). The plates were incubated at a 37C and 0% CO2 for 16 h. After 15.5 h incubation, 1uL of CellTiter-Fluor reagent (Promega) was added using a Bioraptr FRD to each plate for measuring cytotoxicity. The fluorescence intensity was quantified on a ViewLux plate reader (PerkinElmer, Shelton, CT) following 30 min incubation at 37C and 0% CO2.
(qHTS replaces the single test concentration by a dilution series.)
Consider `C=CC(C)(O)CCC=C(C)C` (stereo not given), for which the Potency result was “inactive”. On the same count and under the same terms, the same measure for `C=CC(=O)OCCCC`: “inactive”; for `O=C(O)c1cc(=O)[nH]c(=O)[nH]1`: “inactive”; for `[Na+]`: “inactive”.

On to `COC(=O)C(C)Oc1ccc(Oc2ncc(C(F)(F)F)cc2Cl)cc1` (stereo not given), for which the Potency entry is “inactive”. The same measure, in the same setting: then `CN(Cc1cnc2nc(N)nc(N)c2n1)c1ccc(C(=O)N[C@@H](CCC(=O)O)C(=O)O)cc1`, with “inactive”; and `ClC/C=C/CCl`, with “inactive”; and `CCCCCCC(C)O` (stereo not given), with “inactive”. Still for that read-out and setting: then `CN(C)/N=N/c1nc[nH]c1C(N)=O`, with “inactive”; and `CC1(C)O[C@@H]2C[C@H]3[C@@H]4C[C@H](F)C5=CC(=O)C=C[C@]5(C)[C@@]4(F)[C@@H](O)C[C@]3(C)[C@]2(C(=O)CO)O1`, with “inactive”.

Regarding `OCCNCCO`, the Potency entry is “inactive”. As to `Cc1ccc(S(=O)(=O)NCl)cc1`, the Potency result is “inactive”. As for `CN(C)CCCN1c2ccccc2Sc2ccc(Cl)cc21`, the Potency was 68.6 µM (active).

For the molecule `C=C[C@H]1CN2CC[C@H]1C[C@@H]2[C@@H](O)c1ccnc2ccc(OC)cc12`, the Potency result was “inactive”. Same read-out and setting: then `CC(=O)OC(C)C`, with “inactive”; and `C=CN1CCCC1=O`, with “inactive”; and `Cc1ccc2c(c1)C(=O)OC2=O`, with “inactive”. Still for that read-out and setting: then `CC(=O)[C@H]1CC[C@H]2[C@@H]3CC=C4C[C@@H](O)CC[C@]4(C)[C@H]3CC[C@]12C`, with “inactive”. Still for that read-out and setting: the same measure for `O=S1(=O)CCCO1`: “inactive”. Turning to `CC1=CC(C)(C)Nc2ccccc21`, the “viability change, negative = cytotoxic” value is 4.07%. In the case of `CCC/C=C/C=O`, the Potency result was “inactive”. With `Cc1ccc(C(C)(C)C)cc1`, the Potency entry was “inactive”. Same read-out and setting: the same measure for `CCO[Si](CCCNC(N)=O)(OCC)OCC`: “inactive”; for `CC(C)(Oc1ccc(Cl)cc1)C(=O)O`: “inactive”; for `c1ccc2c(c1)[nH]c1ccccc12`: “inactive”. Same read-out and setting: the same measure for `OC[C@@H](O)[C@@H](O[C@@H]1O[C@H](CO)[C@H](O)[C@H](O)[C@H]1O)[C@H](O)[C@@H](O)CO`: “inactive”; for `CCCCCCOCCOCCO`: “inactive”.

On to `O=C1CCc2ccccc2O1`, for which the Potency entry was “inactive”. The same measure, in the same setting: then `Oc1c(Cl)ccc(Cl)c1Cl`, with “inactive”; and `NCCOCCO`, with “inactive”.

`Cc1ccc(S(=O)(=O)O)cc1C`: the Potency entry was “inactive”. On the same count and under the same terms, then `CC1(C)NC(=O)N(c2ccc([N+](=O)[O-])c(C(F)(F)F)c2)C1=O`, with 61.1 µM (active); and `CC(=O)Oc1c(C)c(C)c2c(c1C)CC[C@@](C)(CCC[C@H](C)CCC[C@H](C)CCCC(C)C)O2`, with “inactive”. On to `CCCN1C=CN(C)C1`, for which the Potency result is “inactive”. Turning to `CCCCCC1C(=O)CCC1CC(=O)OC` (stereo not given), the Potency result was “inactive”.

For the molecule `CCCCCCCCCCCCO`, the Potency entry is “inactive”. Still for that read-out and setting: then `Cc1ccc(N)c([N+](=O)[O-])c1`, with “inactive”; and `Cc1ccc([N+](=O)[O-])c(C)c1`, with “inactive”. Take `Cc1ccc(/C(=C\CN2CCCC2)c2ccccn2)cc1`: the “viability change, negative = cytotoxic” value is -14%.

For the molecule `CCCCCCCC/C=C\CCCCCCCC(=O)O`, the Potency entry was “inactive”.
